# Assay outcomes from PubChem BioAssay.
# HCV inhibitor – HCV inhibition; Potency, µM (series often up to 41.8 µM), for the others: top-dose activity change, negative = inhibition, hits mostly inhibitors; 3.4% of 340,000 active; Huh7.5.1 HCVcc-Cre infection, luciferase reporter, 44 h; further: potency means the concentration at half of the fitted maximal effect; on the % scale 0 is the no-effect control and ±100 the full control effect
#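 Infectious HCVcc-Cre (~0.5 moi) was added to cells just after compound, with cells seeded 4 h earlier at 1,000 per well. Luciferase activity after 44 h culture reported infection; substrate was incubated 15 min at room temperature before reading.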
# Pf growth 48h – P. falciparum growth inhibition at 48 hours (one generation). P. falciparum luciferase growth in erythrocytes, 48 h. Potency, µM (series often up to 28.7 µM), for inactives: at the top dose activity change, negative = inhibition, usual class: inhibitors. 5.9% of 310,000 active; further: potency means the concentration at half of the fitted maximal effect; on the % scale 0 is the no-effect control and ±100 the full control effect
#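 Cell-based growth assay: transgenic P. falciparum expressing firefly luciferase, cultured in red cells within RPMI 1640 containing 0.5% w/v Albumax, 24 mM bicarbonate and gentamycin. A drop in luciferase activity indicates inhibition.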
# NS1 inh – inhibitors of influenza NS1 protein function | Potency, µM (series often up to 46.1 µM), for the others: at the top dose activity, positive = more growth | 0.4% of 270,000 active; calls by dose curve; further: potency means the concentration at half of the fitted maximal effect; actives are rising curves; nearly all actives have a fitted effect of over 50% in size
#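 Recovery from NS1-induced slow growth read by OD600 in budding yeast switched to galactose assay medium (pH 6.0, -URA) at 1:100 dilution. Compound 23 nl per well; the matching strain lacking NS1 serves as control.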
# Pf growth 96h – P. falciparum growth inhibition at 96 hours; P. falciparum luciferase reporter growth, 96 h; Potency, µM (doses to about 28.7 µM), for inactives: top-dose activity change, negative = inhibition, hits mostly inhibitors; AID 504834; 6.9% of 320,000 active; further: potency means the concentration at half of the fitted maximal effect; on the % scale 0 is the no-effect control and ±100 the full control effect
#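 Two-generation exposure (96 h) targets delayed-death phenotype. Reporter parasites carrying integrated firefly luciferase, in red cells at 2% hematocrit and 0.05% parasitemia final, kept at 37 C, 5% CO2; luminescence loss indicates inhibition.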
# VACV Venus inh – inhibitors of vaccinia virus (Venus reporter) | Vaccinia virus Venus reporter expression, fluorescence | Potency, µM (highest dose often 36.5 µM), for the others: at the top dose activity change, negative = inhibition, usual class: inhibitors | 0.46% of 330,000 active; calls by dose curve; tested in A549 cells; further: potency means the concentration at half of the fitted maximal effect; on the % scale 0 is the no-effect control and ±100 the full control effect; nearly all actives have a fitted effect of over 30% in size
# VACV mCherry inh – vaccinia inhibition (mCherry reporter) | Potency, µM (doses to about 36.5 µM), without a hit: at the highest dose activity change, negative = inhibition, hits mostly inhibitors | Vaccinia virus mCherry reporter infection, fluorescence | 0.63% of 310,000 active; calls by dose curve; tested in A549 cells; further: potency means the concentration at half of the fitted maximal effect; on the % scale 0 is the no-effect control and ±100 the full control effect; nearly all actives have a fitted effect of over 35% in size
# NS1 inh valid – validation of influenza NS1 protein function inhibitors; shares compounds with NS1 inh; influenza NS1 function cell assay, 15-point titration; activity change, negative = inhibition, % at 32.9 µM; 1,400 tested, under 10 active; AID 492980; calls by dose curve; further: 0% is about no effect
# PR8 titer – influenza NS1 inhibitors: inhibition of influenza A/PR/8/34 replication; 30% of 95 active; MDCK infected influenza A/PR/8/34, virus titer TCID50; active compounds read low; shares compounds with NS1 inh; virus titer (log TCID50), log10 TCID50 at 5 µM; call rule not given here
# Numbers without * were called inactive; i = inactive; ? = inconclusive; · = no result shown. This is a sample that favours compounds with a hit; in the whole collection about 11% have one here. Unless noted, the call rests on the fitted dose curve; in most records, active means well fitted inhibition curve with a large enough effect; inconclusive means small, poorly fitted or top-dose-only effect, or another doubt; inactive means no such curve, though single readings can be large or run the other way.
SMILES,HCV inhibitor,Pf growth 48h,NS1 inh,Pf growth 96h,VACV Venus inh,VACV mCherry inh,NS1 inh valid,others
Cc1sc(NC(=O)c2sc3nc4c(C)cccc4cc3c2N)c(C#N)c1C,?,?,?,?,14%,2%,5,
CN1C(=O)CC2(CC(=O)N(Cc3ccccc3)C2)C1=O (stereo unspecified),19%,21%,-37%,·,2%,-11%,·,
O=S(=O)(/N=C(/Nc1cccc2ccccc12)c1ccccc1)c1cccs1,2%,?,14µM*,12µM*,-13%,·,-13,
Cc1cc(/C=C2\C(=O)NC(=O)N(c3ccc(F)cc3)C2=O)c(C)n1-c1cccc(C(=O)O)c1,-5%,5%,5%,?,9%,i,·,
COc1cc(/C=N/NC(=O)c2cc3ccccc3cc2O)ccc1OCCN1CCCCC1,?,?,11µM*,?,0%,-22%,-24,
CC(=O)N/C(=C\c1ccccc1)C(=O)OCC(=O)c1c(N)n(CC(C)C)c(=O)n(C)c1=O,0%,?,·,-13%,-15%,-15%,·,
Cc1cc2nc3c(=O)n(C4CCCCC4)c(=O)[nH]c3nc2cc1N,-3%,-6%,7.9µM*,?,21%,-26%,0,
C/C(=N\Nc1nc2ccc(Cl)cc2o1)c1ccccc1,-3%,2%,8.9µM*,-21%,-18%,-24%,?,
O=C(CC1CCCCC1)NCc1ccc(Cl)cc1,18%,48%,7%,?,-14%,i,·,
CN(C)Cc1cccc(-c2ccccc2)c1O,5%,·,·,·,-9%,?,·,
Cc1cc2cc(CNC(=O)c3ccc(S(=O)(=O)N4CCCCC4)cc3)ccc2[nH]1,?,?,11µM*,?,-3%,0%,18,
Cc1cc2cc(CNC(=O)c3ccc(S(=O)(=O)N4CCOCC4)cc3)ccc2n1C,-6%,13µM*,11µM*,?,20%,i,0,
COc1ccc(Nc2nc(NCc3ccco3)nc(N/N=C/c3ccc(O)cc3)n2)cc1,?,?,11µM*,16%,-26%,?,?,
CCOc1ccccc1C(=O)N1CCc2cc(OC)c(OC)cc2C1COc1ccc2c(C)cc(=O)oc2c1 (stereo unspecified),·,·,·,·,-20%,-28%,·,
CCCOc1ccc(OCCSc2nnc(N)s2)cc1,-10%,99%,0%,·,-24%,·,·,
Cn1nc(C(C)(C)C)cc1NC(=O)C1(C)CCN1C(=O)C1(c2ccccc2)CCCC1 (stereo unspecified),·,·,·,·,-6%,1%,·,
O=C(CSc1nnc(-c2ccc(O)cc2)n1-c1ccccc1)CC(=O)Nc1ccccc1,10%,-18%,10µM*,-12%,1%,-11%,23,
COc1cc(OC)cc(-c2cc3ccc(OC)cc3cn2)c1,?,25%,·,141%,?,-14%,·,
C=CCn1c(SCc2ccccc2)nc(O)cc1=O,25%,·,6.3µM*,-55%,-1%,·,31,
CN(C(=O)CSc1nc2ccc(NC(=O)c3ccccc3F)cc2s1)c1ccccc1,·,·,·,·,?,-7%,·,
COc1cccc(CN(C(=O)CN2C(=O)c3ccccc3S2(=O)=O)C(C(=O)NCC2CCCO2)c2ccco2)c1 (stereo unspecified),13%,2%,?,5%,-11%,i,-27,
CCOc1cc(/C=C2\SC(=Nc3ccccc3)N(c3ccccc3)C2=O)ccc1OCC(=O)O,12%,?,?,?,-6%,-12%,-35,
Cc1c(C=O)ccc(N(C)C)c1C,·,·,·,·,-9%,38%,·,
COc1ccc(-c2noc(CN(C)Cc3ccc(C)o3)n2)cc1,8%,17%,0%,3%,·,·,·,
